Our source for the Potency values is PubChem BioAssay (Tox21).

Values joined by “and” are separate entries in the source; they are usually repeats but may differ in a detail not shown here. Equal entries are not always repeated. Inconclusive results are not listed. More than one record can exist for a structure, and the calls need not agree. Active and inactive are the calls of the source. Calls follow the shape of the dose curve; as a rule, active = well fitted curve in the direction sought with a large enough effect in the repeat runs; inconclusive = weak or mixed curves; inactive = no such curve, though single readings can be large; an effect the other way counts as inactive or inconclusive.

Test [1] is described as follows: qHTS RealTime-Glo MT Cell Viability Assay in HEK293 cells - 0 hour (AID 1224880). Also: nearly all actives have a fitted effect of over 45% in size. Also: potency is read from the fitted curve at half-maximal effect. The gist of the method: (§1)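 Real-time viability in HEK293: signal arises when living cells convert a prosubstrate for NanoLuc in the medium, so luminescence tracks viable cell number. Compound (23 nL, DMSO) added 5 h post-seeding; kinetic reads at 0–40 h, 37 C.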
Test [2] in a line: A CellTox Green Cytotoxicity Assay to monitor cytotoxicity in HEK293 cells - 32 hour (AID 1224881). Also: nearly all actives have a fitted effect of over 40% in size. Also: potency is read from the fitted curve at half-maximal effect. The gist of the method: (§2)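 Cells (HEK293, 600/well) and dye reagent are dispensed together. After 5 h at 37 C, 23 nL compound is pinned in. Plates stay at 37 C for 40 h with fluorescence read at 0h, 8h, 16h, 24h, 32h and 40h.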
Test [3] in a line: A CellTox Green Cytotoxicity Assay to monitor cytotoxicity in HepG2 cells - 0 hour (AID 1224882). Also: nearly all actives have a fitted effect of over 35% in size. Also: potency is read from the fitted curve at half-maximal effect. The gist of the method: (§3)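 Cells and non-lytic dye reagent are dispensed together (600 HepG2 cells/well) and incubated 5 h before DMSO compound transfer. Kinetic fluorescence is then recorded in the same wells during 40 h at 37 C.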
A short description of test [4]: A CellTox Green Cytotoxicity Assay to monitor cytotoxicity in HepG2 cells - 32 hour (AID 1224883). Also: nearly all actives have a fitted effect of over 50% in size. Also: potency is read from the fitted curve at half-maximal effect. The gist of the method:
as §3

Test [5] can be described thus: A CellTox Green Cytotoxicity Assay to monitor cytotoxicity in HEK293 cells - 8 hour (AID 1224884). Also: nearly all actives have a fitted effect of over 35% in size. Also: potency is read from the fitted curve at half-maximal effect. The gist of the method:
as §2

Test [6] can be described thus: qHTS RealTime-Glo MT Cell Viability Assay in HEK293 cells - 24 hour (AID 1224886). Also: nearly all actives have a fitted effect of over 50% in size. Also: potency is read from the fitted curve at half-maximal effect. The gist of the method:
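Quantitative high-throughput screen of the Tox21 10K library in HEK293: cells and RealTime-Glo reagents plated together, compound added at 5 h, luminescence monitored through 40 h at 37 C.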
In general terms: Quantitative high-throughput screening tests each substance at several concentrations.

Test [7] is described as follows: A CellTox Green Cytotoxicity Assay to monitor cytotoxicity in HEK293 cells - 16 hour (AID 1224888). Also: nearly all actives have a fitted effect of over 35% in size. The gist of the method:
as §2

Test [8] can be described thus: qHTS RealTime-Glo MT Cell Viability Assay in HepG2 cells - 0 hour (AID 1224889). Also: nearly all actives have a fitted effect of over 50% in size. Also: potency is read from the fitted curve at half-maximal effect. The gist of the method: (§4)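 Compound treatment began 5 h after plating HepG2 cells (600/well) with NanoLuc luciferase and prosubstrate. Plates stayed at 37 C for 40 h; luminescence was captured at six time points, 0 h through 40 h.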
Test [9] in a line: qHTS RealTime-Glo MT Cell Viability Assay in HEK293 cells - 8 hour (AID 1224887). Also: nearly all actives have a fitted effect of over 50% in size. Also: potency is read from the fitted curve at half-maximal effect. The gist of the method: as §1
A short description of test [10]: qHTS RealTime-Glo MT Cell Viability Assay in HepG2 cells - 16 hour (AID 1224885). Also: nearly all actives have a fitted effect of over 50% in size. Also: potency is read from the fitted curve at half-maximal effect. The gist of the method:
as §4

For the compound `CN(C)c1ccc(C(=N)c2ccc(N(C)C)cc2)cc1`, the Potency result in test [1], in test [2], in test [3], in test [5], in test [7] and in test [8] was “inactive” each time. In addition, the Potency in test [4] was 4.84 µM (active) and 18.8 µM (active); in test [6], 3.42 µM (active) and 4.2 µM (active).

As for `CCCCC(CC)COC(=O)/C=C\C(=O)OCC(CC)CCCC` (configuration not stated), the Potency result in test [1], in test [2], in test [3], in test [4], in test [5] and in [6] was “inactive” in each case. Besides, the Potency result in test [7] and in [8] was “inactive” each time.

Consider `Clc1cc(Cl)c(Cl)cc1Cl`, for which the Potency entry in [1], in [2], in [3], in test [4], in test [5] and in test [6] was “inactive” each time. Also, the Potency entry in test [7] and in test [8] was “inactive” in each case.

`CC1=C(/C=C/C(C)=C/C=C/C(C)=C/CO)C(C)(C)CCC1`: the Potency result in test [1], in test [2], in test [3], in test [4], in test [5] and in test [6] was “inactive” each time. Besides, the Potency result in [7] and in test [8] was “inactive” in each case.

Consider `NC(=O)NNc1ccccc1`, for which the Potency result in test [1], in [2], in test [3], in test [4], in test [5] and in [6] was “inactive” in each case. The Potency result in [9], in test [7] and in [8] was “inactive” in each case.

As for `Nc1cc(-c2ccncc2)c[nH]c1=O`, the Potency result in test [1], in test [2], in test [3], in test [4], in test [5] and in test [10] was “inactive” in each case. Moreover, the Potency entry in [6], in test [7] and in test [8] was “inactive” throughout.

For the compound `CC1(C)O[C@@H]2C[C@H]3[C@@H]4C[C@H](F)C5=CC(=O)CC[C@]5(C)[C@H]4[C@@H](O)C[C@]3(C)[C@]2(C(=O)CO)O1`, the Potency in test [1] is 17.4 µM (active) and 10.7 µM (active); in [3], 38.9 µM (active) and inactive; in test [4], 43.6 µM (active) and inactive; in test [8], 1.23 µM (active) and 2.68 µM (active). Further, the Potency result in test [2], in test [5], in [10], in test [6] and in [7] was “inactive” throughout.

On to `O=[N+]([O-])c1cc(N(CCO)CCO)ccc1NCCO`, for which the Potency result in test [1], in [2], in [3], in [4], in [5] and in test [6] was “inactive” each time. Also, the Potency result in [9], in test [7] and in test [8] was “inactive” each time.

In the case of `CCCCOCCOCCOC(=O)CCCCC(=O)OCCOCCOCCCC`, the Potency entry in test [1], in test [2], in test [3], in test [4], in test [5] and in test [10] was “inactive” throughout. The Potency entry in test [6], in test [7] and in [8] was “inactive” each time.

As to `CS(=O)(=O)c1ccc([C@@H](O)[C@@H](CO)NC(=O)C(Cl)Cl)cc1`, the Potency entry in test [1], in [2], in test [3], in [4], in test [5] and in test [6] was “inactive” throughout. Moreover, the Potency result in [9], in test [7] and in test [8] was “inactive” in each case.

For the compound `COCC(C)O` (configuration not stated), the Potency entry in [1], in test [2], in test [3], in test [4], in test [5] and in test [6] was “inactive” in each case. The Potency entry in test [9], in test [7] and in test [8] was “inactive” throughout.

As to `CC1COc2ccccc2N1C(=O)C(Cl)Cl` (configuration not stated), the Potency entry in [1], in [2], in [3], in test [4], in test [5] and in test [6] was “inactive” in each case. Moreover, the Potency result in [9], in [7] and in test [8] was “inactive” in each case.

`O=c1c(-c2ccc(O)cc2)coc2cc(O)ccc12`: the Potency entry in test [1], in [2], in test [3], in [4], in test [5] and in test [10] was “inactive” in each case. The Potency entry in test [9], in [7] and in test [8] was “inactive” throughout.

Regarding `Cc1cc(Cc2ccc(N)c(C)c2)ccc1N`, the Potency result in test [1], in test [2], in [3], in test [4], in test [5] and in test [6] was “inactive” throughout. Besides, the Potency result in [7] and in [8] was “inactive” throughout.

Regarding `OC[C@@H](O)[C@H](O)[C@H](O)[C@@H](O)CO`, the Potency result in [1], in test [2], in test [3], in [4], in test [5] and in [6] was “inactive” in each case. In addition, the Potency entry in [9], in test [7] and in [8] was “inactive” throughout.

On to `CNC[C@H](O)[C@@H](O)[C@H](O)[C@H](O)CO`, for which the Potency result in [1], in [2], in test [3], in [4], in test [5] and in [6] was “inactive” in each case. Moreover, the Potency entry in test [9], in test [7] and in [8] was “inactive” in each case.

Take `CCc1ccc(O)cc1`: the Potency entry in [1], in test [2], in test [3], in test [4], in test [5] and in test [6] was “inactive” each time. In addition, the Potency entry in test [9], in test [7] and in [8] was “inactive” each time.

For `CC1Cc2ccccc2N1NC(=O)c1ccc(Cl)c(S(N)(=O)=O)c1` (configuration not stated), the Potency result in test [1], in test [2], in test [3], in test [4], in [5] and in [6] was “inactive” each time. The Potency result in [9], in test [7] and in [8] was “inactive” each time.

Regarding `COC(=O)c1ccc(C(=O)OC)cc1`, the Potency entry in test [1], in [2], in test [3], in [5], in test [6] and in test [9] was “inactive” throughout. The Potency entry in test [7] and in [8] was “inactive” each time. Also, the Potency in [4] is 19.8 µM (active) and inactive.

Turning to `COCC(=O)O`, the Potency result in test [2], in test [3], in test [4], in [5], in [10] and in test [6] was “inactive” in each case. The Potency entry in test [9], in [7] and in test [8] was “inactive” each time.

`CC(C)NCC(O)COc1cccc2ccccc12` (configuration not stated): the Potency result in [1], in test [2], in [3], in [5], in test [10] and in [6] was “inactive” in each case. Further, the Potency entry in test [7] and in test [8] was “inactive” each time.

Take `Oc1ccc(OCc2ccccc2)cc1`: the Potency entry in [2], in test [3], in test [4], in [5], in test [10] and in [7] was “inactive” each time. Moreover, in test [8], the Potency entry was “inactive”. Moreover, the Potency in test [6] is 853 nM (active) and inactive; in [9] it was 853 nM (active) and inactive.

As for `Oc1c(Cl)cc(Cl)c(Cl)c1Cl`, the Potency result in test [1], in test [2], in test [3], in test [4], in test [5] and in test [7] was “inactive” throughout. Also, in test [8], the Potency result is “inactive”.

For the compound `CCCCCCCCCCCCN`, the Potency entry in [1], in test [3] and in test [8] was “inactive” in each case. Besides, the Potency result in test [2] was “inactive and 43.6 µM (active)”; in test [4], “inactive and 21.9 µM (active)”; in test [5], “inactive and 49 µM (active)”; in test [10], “inactive and 24.5 µM (active)”; in test [6] it was “inactive and 38.9 µM (active)”.

For `CCOC(=O)[C@H](CCc1ccccc1)N[C@@H](C)C(=O)N1Cc2ccccc2C[C@H]1C(=O)O`, the Potency entry in test [1], in test [2], in test [3], in test [4], in test [5] and in test [6] was “inactive” throughout. Besides, the Potency result in test [7] and in test [8] was “inactive” throughout.

Take `CCCCC(CC)COC(=O)CCCCCCCC(=O)OCC(CC)CCCC` (configuration not stated): the Potency result in test [1], in [10] and in [8] was “inactive” throughout. For the same compound, the Potency in test [2] is 54.9 µM (active) and inactive; in test [3] it was 54.9 µM (active) and inactive; in test [4], 49 µM (active); in test [5], 54.9 µM (active) and inactive; in [6], 24.5 µM (active) and inactive.

`CCCCC(CC)C(=O)OCCOCCOCCOC(=O)C(CC)CCCC` (configuration not stated): the Potency entry in [1], in test [2], in [3], in test [4], in test [5] and in [7] was “inactive” throughout. Moreover, in test [8], the Potency entry was “inactive”.

`CC[Si](OC(C)=O)(OC(C)=O)OC(C)=O`: the Potency result in test [1], in test [2], in [3], in test [4], in test [5] and in [6] was “inactive” in each case. Also, the Potency entry in test [7] and in test [8] was “inactive” each time.

For the compound `CC1CC(OC(=O)c2ccccc2O)CC(C)(C)C1` (configuration not stated), the Potency entry in [1], in [2], in test [3], in test [4], in test [5] and in test [6] was “inactive” each time. Moreover, the Potency result in [7] and in test [8] was “inactive” in each case.

For `CCOC(=O)C1OC1c1ccccc1` (configuration not stated), the Potency result in [1], in [2], in test [3], in test [4], in test [5] and in test [10] was “inactive” throughout. Besides, the Potency result in [9], in [7] and in test [8] was “inactive” throughout.

Regarding `CC1(C)CC(N=C=O)CC(C)(CN=C=O)C1` (configuration not stated), the Potency result in test [2], in test [3], in test [4], in test [5], in test [6] and in test [9] was “inactive” in each case. Besides, the Potency entry in [7] and in test [8] was “inactive” throughout.

In the case of `O=C(c1cc(O)c(O)c(O)c1)c1ccc(O)c(O)c1O`, the Potency entry in [2], in [3], in test [4], in [5], in test [10] and in test [6] was “inactive” throughout. The Potency entry in test [9], in [7] and in test [8] was “inactive” in each case.

Take `CCCCOCCO`: the Potency result in [2], in test [3], in test [4], in [5], in test [6] and in test [9] was “inactive” each time. Moreover, the Potency entry in test [7] and in test [8] was “inactive” each time.

Regarding `CS(=O)(=O)Nc1ccc([N+](=O)[O-])cc1Oc1ccccc1`, the Potency entry in test [2], in [3], in test [4], in test [5], in test [10] and in [6] was “inactive” each time. Besides, the Potency result in test [7] is “inactive”.
